In all, about 5,500 compounds went through this assay and about 2,000 (36%) were called active. Roughly 18% stayed inconclusive and do not appear here. Rule as the data show it: active = normalized growth mostly below about 0.91 (no sharp cut-off); inconclusive = no clear call, values can overlap the other calls; inactive = mostly above about 0.92. Some of the results follow.
Test: chemical genetic growth profiling, strain panel (AID 1159580);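 also: tested at 20 µM; growth read once vehicle control cultures reached saturation at 30 °C; 1 = growth at the plate median or of vehicle wells; lower values mean less growth of the strain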
Details: growth OD

Measured: normalized growth

COc1ccc(-c2cc(C(F)F)nn2-c2ccc(S(N)(=O)=O)cc2)cc1F
inactive: S. cerevisiae deletion strains, locus YJR075W, strain HOC1, active compounds read low 1.01 | S. cerevisiae deletion strains, locus YKL009W, strain mrt4, active compounds read low 1.02 | S. cerevisiae deletion strains, locus YKL068W, active compounds read low 1 | S. cerevisiae deletion strains, locus YKL085W, strain MDH1 (second series), active compounds read low 1 | S. cerevisiae deletion strains, locus YKL085W, strain MDH1, active compounds read low 1 | S. cerevisiae deletion strains, locus YKL160W, strain elf1, active compounds read low 0.995 | S. cerevisiae deletion strains, locus YKL190W, strain CNB1, active compounds read low 1 | S. cerevisiae deletion strains, locus YKR001C, strain vps1, active compounds read low 1.01 | S. cerevisiae deletion strains, locus YKR026C, strain gcn3, active compounds read low 1 | S. cerevisiae deletion strains, locus YKR091W, strain srl3, active compounds read low 1.01 | S. cerevisiae deletion strains, locus YLL001W, strain dnm1, active compounds read low 0.994 | S. cerevisiae deletion strains, locus YLL026W, active compounds read low 1 | S. cerevisiae deletion strains, locus YLL041C, strain sdh2, active compounds read low 1.01 | S. cerevisiae deletion strains, locus YLR027C, strain aat2, active compounds read low 1 | S. cerevisiae deletion strains, locus YLR039C, strain RIC1, active compounds read low 1.01 | S. cerevisiae deletion strains, locus YLR058C, strain SHM2, active compounds read low 1.01 | S. cerevisiae deletion strains, locus YLR102C, strain apc9, active compounds read low 1.01 | S. cerevisiae deletion strains, locus YLR113W, strain HOG1, active compounds read low 1.05 | S. cerevisiae deletion strains, locus YLR221C, strain rsa3, active compounds read low 1 | S. cerevisiae deletion strains, locus YLR258W, strain gsy2, active compounds read low 1.01 | S. cerevisiae deletion strains, locus YLR262C, strain YPT6 (second series), active compounds read low 1.01 | S. cerevisiae deletion strains, locus YLR262C, strain YPT6, active compounds read low 0.992 | S. cerevisiae deletion strains, locus YLR268W, strain sec22, active compounds read low 0.992 | S. cerevisiae deletion strains, locus YLR320W, strain mms22, active compounds read low 0.962 | S. cerevisiae deletion strains, locus YLR330W, strain CHS5, active compounds read low 1.01 | S. cerevisiae deletion strains, locus YLR342W, strain FKS1 (second series), active compounds read low 1.08 | S. cerevisiae deletion strains, locus YLR342W, strain FKS1, active compounds read low 0.991 | S. cerevisiae deletion strains, locus YLR357W, strain rsc2, active compounds read low 0.995 | S. cerevisiae deletion strains, locus YLR370C, strain arc18, active compounds read low 1.02 | S. cerevisiae deletion strains, locus YLR371W, strain rom2, active compounds read low 1.03 | S. cerevisiae deletion strains, locus YLR384C, strain iki3, active compounds read low 1 | S. cerevisiae deletion strains, locus YLR418C, strain cdc73, active compounds read low 0.951 | S. cerevisiae deletion strains, locus YML016C, strain PPZ1, active compounds read low 1 | S. cerevisiae deletion strains, locus YML032C, strain rad52, active compounds read low 1.05 | S. cerevisiae deletion strains, locus YML120C, strain ndi1, active compounds read low 0.999 | S. cerevisiae deletion strains, locus YML124C, strain tub3, active compounds read low 1.01 | S. cerevisiae deletion strains, locus YMR058W, strain fet3, active compounds read low 0.995 | S. cerevisiae deletion strains, locus YMR078C, strain ctf18, active compounds read low 1.02 | S. cerevisiae deletion strains, locus YMR125W, strain sto1, active compounds read low 1.02 | S. cerevisiae deletion strains, locus YMR129W, active compounds read low 1.01 | S. cerevisiae deletion strains, locus YMR205C, strain PFK2, active compounds read low 0.976 | S. cerevisiae deletion strains, locus YMR223W, strain ubp8, active compounds read low 1.04 | S. cerevisiae deletion strains, locus YMR231W, strain pep5, active compounds read low 1 | S. cerevisiae deletion strains, locus YMR263W, strain SAP30, active compounds read low 0.996 | S. cerevisiae deletion strains, locus YMR307W, strain GAS1, active compounds read low 1.04 | S. cerevisiae deletion strains, locus YNL067W, strain RPL9B, active compounds read low 0.996 | S. cerevisiae deletion strains, locus YNL071W, strain lat1, active compounds read low 0.996 | S. cerevisiae deletion strains, locus YNL128W, strain TEP1, active compounds read low 1 | S. cerevisiae deletion strains, locus YNL153C, strain GIM3, active compounds read low 0.982 | S. cerevisiae deletion strains, locus YNL183C, strain NPR1, active compounds read low 1 | S. cerevisiae deletion strains, locus YNL209W, strain ssb2, active compounds read low 1.01 | S. cerevisiae deletion strains, locus YNL233W, strain BNI4, active compounds read low 1.01 | S. cerevisiae deletion strains, locus YNL248C, strain rpa49, active compounds read low 0.996 | S. cerevisiae deletion strains, locus YNL250W, strain rad50, active compounds read low 1.02 | S. cerevisiae deletion strains, locus YNL271C, strain bni1, active compounds read low 1.02 | S. cerevisiae deletion strains, locus YNL298W, strain CLA4, active compounds read low 1.02 | S. cerevisiae deletion strains, locus YNL307C, strain MCK1, active compounds read low 1.03 | S. cerevisiae deletion strains, locus YNL322C, strain KRE1 (second series), active compounds read low 1 | S. cerevisiae deletion strains, locus YNL322C, strain KRE1, active compounds read low 1 | S. cerevisiae deletion strains, locus YNR049C, strain mso1, active compounds read low 1.01 | S. cerevisiae deletion strains, locus YNR052C, strain pop2, active compounds read low 1.03 | S. cerevisiae deletion strains, locus YOL006C, strain TOP1, active compounds read low 1.02 | S. cerevisiae deletion strains, locus YOL012C, strain htz1 1.3 | S. cerevisiae deletion strains, locus YOL147C, strain pex11, active compounds read low 1.01 | S. cerevisiae deletion strains, locus YOR001W, strain rrp6, active compounds read low 1.01 | S. cerevisiae deletion strains, locus YOR061W, strain CKA2, active compounds read low 1 | S. cerevisiae deletion strains, locus YOR069W, strain VPS5, active compounds read low 1 | S. cerevisiae deletion strains, locus YOR070C, strain gyp1, active compounds read low 1 | S. cerevisiae deletion strains, locus YOR080W, strain dia2, active compounds read low 0.99 | S. cerevisiae deletion strains, locus YOR083W, strain WHI5, active compounds read low 0.989 | S. cerevisiae deletion strains, locus YOR106W, strain vam3, active compounds read low 0.993 | S. cerevisiae deletion strains, locus YOR136W, strain idh2, active compounds read low 1.02 | S. cerevisiae deletion strains, locus YOR144C, strain elg1, active compounds read low 1.01 | S. cerevisiae deletion strains, locus YOR184W, strain ser1, active compounds read low 1.05 | S. cerevisiae deletion strains, locus YOR231W, strain MKK1, active compounds read low 1.04 | S. cerevisiae deletion strains, locus YOR265W, strain rbl2, active compounds read low 1.01 | S. cerevisiae deletion strains, locus YOR270C, strain vph1, active compounds read low 0.976 | S. cerevisiae deletion strains, locus YOR290C, strain snf2, active compounds read low 1.01 | S. cerevisiae deletion strains, locus YOR316C, strain cot1, active compounds read low 1.01 | S. cerevisiae deletion strains, locus YPL051W, strain arl3, active compounds read low 0.991 | S. cerevisiae deletion strains, locus YPL055C, strain LGE1, active compounds read low 0.97 | S. cerevisiae deletion strains, locus YPL078C, strain atp4, active compounds read low 0.998 | S. cerevisiae deletion strains, locus YPL106C, strain sse1, active compounds read low 0.993 | S. cerevisiae deletion strains, locus YPL240C, strain hsp82, active compounds read low 0.99 | S. cerevisiae deletion strains, locus YPL241C, strain CIN2, active compounds read low 0.999 | S. cerevisiae deletion strains, locus YPL256C, strain CLN2, active compounds read low 1.09 | S. cerevisiae deletion strains, locus YPR119W, strain clb2, active compounds read low 1 | S. cerevisiae deletion strains, locus YPR141C, strain kar3, active compounds read low 1.01 | S. cerevisiae deletion strains, locus YPR163C, strain tif3, active compounds read low 1 | S. cerevisiae deletion strains, locus YPR167C, strain met16, active compounds read low 1.01 | S. cerevisiae deletion strains, strain wtn01, active compounds read low 1.02 | S. cerevisiae strains, strain wild type, active compounds read low 1.01
